About 8,200 (3.7%) of roughly 220,000 compounds were called active. Only a selection was taken, and actives are over-represented in it overall. A number with no mark means an inactive call.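 Rule for the calls: active = compounds that reduced the stress-induced luciferase reporter signal by more than about 70% of percent inhibition (limit read from the data); inactive = the rest.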

For orientation: inhibition means the drop in the measured response relative to a control, in per cent.

The experiment is described as follows: inhibitors of CHOP promoter induction, primary screen, cell-based, unfolded protein response, luciferase reporter (AID 2732).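 Note: 0% = tunicamycin plus vehicle and 100% = wells without tunicamycin.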 Conditions: CHO-K1 CHOP-promoter luciferase, tunicamycin-induced, 15-18 h; at 10 µM; stronger effect = higher value.
Turning to `COc1ccccc1NC(=O)CCCc1c[nH]c2ccccc12`, the inhibition was 0.61%.
Turning to `CCOC(=O)c1sc2nc(CSc3ccccc3)[nH]c(=O)c2c1C`, the inhibition is 63.4%.
In the case of `Cn1c(=O)c2c(nc(N/N=C/c3cccs3)n2Cc2ccc(Br)cc2)n(C)c1=O`, the inhibition is 79.6% (active).
The result for `NC(=O)c1c(NC(=O)CSc2nc(N)cc(=O)[nH]2)sc2c1CCCC2` reads 15.3%.
The result for `Cc1ccc(Nc2ccc(C(N)=O)cc2[N+](=O)[O-])cc1` reads 21.8%; that for `Nc1nc(CC(=O)CSc2ccc(Cl)cc2)nc(Nc2ccc(F)cc2)n1`, 81.9% (active); that for `CCc1c(C)sc(NC(=O)/C=C/c2ccc3c(c2)OCO3)c1C(=O)OC`, 1.72%.
The result for `S=C(NNC(=S)NC1CC2C=CC1C2)NC1CC2C=CC1C2` (stereo not given) reads 9.31%; that for `COCC(=O)Nc1nnc(COc2ccccc2)s1`, -20.1%; that for `CSCC[C@H](NC(=O)NC1CCCC1)C(=O)O`, -0.23%.
For `CCCC(=O)NC(Nc1ccccc1OC)C(Cl)(Cl)Cl` (stereo not given), the inhibition is 21.3%.
Turning to `CC12CN3CCN(CC(C3)/C1=N\NC(=O)c1ccccc1N)C2`, the inhibition was 7.18%.
For the molecule `O=C(CCNc1n[nH]c(=O)[nH]c1=O)N/N=C\c1ccc(Br)cc1`, the inhibition is -14.4%.
The result for `CC1(C)CC(N2CCN(C(c3ccccc3)c3ccccc3)CC2)=CC(=[N+]2CCCCC2)C1` reads 65.3%; that for `Cc1cccc(Cn2c(N3CCN(c4ccccc4)CC3)nc3c2c(=O)n(C)c(=O)n3C)c1`, 40.4%; that for `CCOC(=O)/C(C#N)=C/c1ccc(OCC(=O)Nc2ccccc2)c(OC)c1`, 77.3% (active).
In the case of `CCc1ccc(S(=O)(=O)NCC(O)COc2ccc(OC)cc2)cc1` (stereo not given), the inhibition is 16.3%.
Take `COc1cc(/C=C(\C#N)C(=O)Nc2ccc3ccccc3c2)c([N+](=O)[O-])cc1OC`: the inhibition is -24.5%.
The result for `O=C(Nc1ccccc1)OCc1cc(-c2ccc(Cl)cc2)on1` reads -15.4%.
The result for `COc1cc(SC#N)ccc1N=Cc1c(C)[nH]n(-c2ccc(C)cc2)c1=O` reads 107% (active); that for `CCOC(=O)c1ccc(NC(=O)Cn2cnc3cc(C)c(C)cc32)cc1`, 55.6%.
In the case of `COC(=O)C1NN=C(C(=O)c2ccc(Br)cc2)C1c1cccc(Br)c1` (stereo not given), the inhibition was 75.1% (active).
The result for `COc1ccccc1P(=O)(c1ccccc1)c1ccccc1NC(C)=O` (stereo not given) reads 10.1%; that for `O=C(CCC(=O)OCc1ccc(Cl)cc1)Nc1ccccc1`, 0.59%.
With `O=C(Nc1ccccc1N1CCN(c2ccccc2)CC1)c1cccc(F)c1`, the inhibition was 44.2%.
The result for `c1ccc(Nc2nc(-c3ccncc3)cs2)nc1` reads 56.5%.
As to `O=C(Cc1nc2ccccc2[nH]c1=O)c1ccc(Cl)cc1`, the inhibition was -13.2%.
The result for `O=C(Nc1ccccc1)N1CCN(C2c3ccccc3-c3ccccc32)CC1` reads 12.3%; that for `S=C(NNC(=S)NC1CC2CCC1C2)NC1CC2C=CC1C2` (stereo not given), 12.8%; that for `Cc1ccc(S(=O)(=O)N2CCN(Cc3cccc(C)c3O)CC2)cc1`, 83% (active).
The result for `CCc1nc2sc(C(=O)O)c(N)c2c2c1CCCC2` reads 3.45%; that for `COCCNc1nc(-c2ccccc2)nc2c1oc1ccccc12`, 37.1%.
With `C=CC[n+]1c(-c2ccc(C)cc2)csc1NNC(=O)Nc1ccccc1`, the inhibition was 75.9% (active).
The result for `CC(C)CN(CC(C)C)CC(O)CN(c1ccccc1)S(=O)(=O)c1ccccc1[N+](=O)[O-]` (stereo not given) reads 6.94%; that for `CCOC(=O)CN(C)S(=O)(=O)c1ccc(-c2cc(C(=O)OC)sc2C(F)(F)F)cc1`, -2.09%.
In the case of `CCCCCCCC(=O)OC(CN1CCCCCC1)CN1CCCC1=O` (stereo not given), the inhibition was 4.3%.
Turning to `CC(C)(C)c1ccc(NC(=O)COC(=O)CCc2nc3ccccc3c(=O)[nH]2)cc1`, the inhibition is 20%.
The result for `S=c1[nH]c2ccccc2c2ccccc12` reads -2.18%; that for `COc1ccc(CCNC(=O)/C(C#N)=C2\N=C(NC(=O)c3cccs3)c3ccccc32)cc1`, 81.3% (active).
The result for `O=C(O)COc1ccc(-c2nccc(-c3cccs3)n2)cc1` reads 73.8% (active); that for `Nc1nc(NC(=O)/C=C/c2ccc(F)cc2)nn1-c1ccccc1`, 18.8%.
In the case of `C=CCNC(=O)c1ccc2c3n(nc2c1)-c1ccc(C)cc1CO3`, the inhibition was -2.7%.
As to `CSCCC1NC2(C(=O)Nc3ccc(Cl)cc32)[C@@H]2C(=O)N(C3CCCC3)C(=O)[C@H]12` (stereo not given in full), the inhibition is 85.7% (active).
The result for `O=C(N/N=C/c1c(Cl)[nH]c2ccccc12)c1sc2ccccc2c1Cl` reads 44.3%; that for `O=C(Nc1ccc2c(c1)CCC2)c1cccc(S(=O)(=O)N2CCN(c3ccc(F)cc3)CC2)c1`, 78.2% (active); that for `Cn1cnc([N+](=O)[O-])c1Sc1n[nH]c(N)n1`, -10.3%.
The result for `CCn1c(C(C)NC(=O)c2ccc(C)cc2)n[nH]c1=S` (stereo not given) reads 25.9%.
With `CCc1ccccc1NC(=O)CSc1nnc(CCNC(=O)OC(C)(C)C)o1`, the inhibition was 15.9%.
The result for `O=C(O)C(F)(F)C(NCc1ccccc1)c1ccccc1` (stereo not given) reads -11.7%; that for `Cc1nnc(SCC(=O)N/N=C/c2cn(-c3ccccc3)nc2-c2ccc(F)cc2)n1-c1ccccc1`, 97.1% (active).
For the molecule `O=C(O)CSCC(=O)Nc1cccc(C(F)(F)F)c1`, the inhibition is -3.97%.
`O=C(O)CCn1c(O)c(C=C2N=c3ccccc3=N2)sc1=S`: the inhibition was 80.2% (active).
The result for `Cc1ccc(S(=O)(=O)/N=C(/NC(=S)Nc2c(C)n(C)n(-c3ccccc3)c2=O)c2ccccc2)cc1` reads 5.21%; that for `CC(=O)NNC(=O)c1csc(Cc2c(Cl)sc3ccc(Cl)cc23)n1`, 32.1%; that for `CN1CCN(c2ncc3c(n2)CC(c2ccccc2F)CC3=O)CC1` (stereo not given), 15.3%.
For `COc1ccc(-n2c(=S)[nH]c3sc4c(c3c2=O)CCc2ccccc2-4)cc1`, the inhibition was -20.5%.
For the molecule `COC(=O)C(NC(=O)c1ccc(OC)cc1)(Nc1ncc(S(=O)(=O)c2ccc([N+](=O)[O-])cc2)s1)C(F)(F)F` (stereo not given), the inhibition was -14.3%.
The result for `Cc1ccc(-n2nc3cc(Cl)c(NC(=O)c4ccco4)cc3n2)cc1` reads -26.1%.
Consider `COCCn1c(SCC(=O)c2[nH]c(C)c(C(C)=O)c2C)nc2ccccc2c1=O`, for which the inhibition was -9.67%.
The result for `Cc1ccsc1/C=N/Nc1ccc(Cl)nn1` reads 65.5%; that for `CC(C)(C)Oc1ncc(Br)c(OC(C)(C)C)n1`, 23.2%.
The result for `O=C(CN1CCCCCC1)Nc1ccc(Br)cc1Br` reads 84.9% (active); that for `O=c1c2ccccc2nc(CSc2nnnn2-c2ccccc2)n1-c1ccccc1`, 32.4%; that for `CC(C)n1c(=S)[nH]c2cc(C(F)(F)F)ccc21`, 22.9%.
The result for `O=C(O)/C=C/c1ccc2c(c1)OCCO2` reads -23.6%.
As for `Clc1ccc(Nc2nc(-c3cccs3)cs2)nc1`, the inhibition was 99.5% (active).
`COc1ccccc1C(c1nnnn1CC1CCCO1)N1CCN(c2ccccc2)CC1` (stereo not given): the inhibition was -9.42%.
In the case of `CCCc1nc(-c2ccccc2O)n(-c2ccccc2)n1`, the inhibition is 40.5%.
The result for `C=CCN(CC=C)S(=O)(=O)c1ccc(C(=O)Nc2nc3c(s2)CCc2ccccc2-3)cc1` reads 71% (active).
Regarding `COC(=O)c1ccc(Oc2nc(NC(C)C)nc(SC)n2)cc1`, the inhibition was 20.5%.
The result for `COc1cc(NC(=O)c2ccc(CNc3c(N4CCCC4)c(=O)c3=O)cc2)cc(OC)c1OC` reads -0.87%.
Consider `Cc1ccc(/C=N/NC(=S)NC2CCCCC2)o1`, for which the inhibition is 2.92%.
As to `COc1ccc2nc(/N=C(\N)NC(=O)Nc3ccccc3)nc(C)c2c1`, the inhibition is 29.8%.
The result for `O=C(COC(=O)c1ccc(F)cc1)Nc1nc2ccc([N+](=O)[O-])cc2s1` reads 7.2%.
The result for `Cc1cnc(NC(=O)c2ccccn2)s1` reads 8.8%.
The result for `Cn1nccc1NC(=O)Nc1ccc(OC(F)(F)F)cc1` reads 0.64%; that for `CCOC(=O)C(=O)C1C(=O)Nc2ccccc21` (stereo not given), 17.5%.
Consider `Cc1ccc(S(=O)(=O)NNC(=O)Nc2cccc3ccccc23)cc1`, for which the inhibition is 36.5%.
The result for `CCOc1c(Nc2cccc(Cl)c2)c(=O)c1=O` reads 18.3%; that for `CC1(C)CC(CNCCC(c2ccc(F)cc2)c2ccco2)CCO1` (stereo not given), 10.6%.
For `C=CCC(Nc1ccccc1)c1cccc(OC)c1OC` (stereo not given), the inhibition was 29.3%.
Consider `COc1cc(SC)ccc1C(=O)Nc1nc(C)cs1`, for which the inhibition was 95.2% (active).
The result for `CCOC(=O)C1=C(CN2CCCCCC2)NC(=O)NC1c1cccc([N+](=O)[O-])c1` (stereo not given) reads -12.3%.
In the case of `CC(=O)Nc1ccc(S(=O)(=O)N2CCSCC2)cc1`, the inhibition is -25.3%.
In the case of `O=C(Nc1ccc(Cl)cc1)Nc1ccc(Oc2cccnc2)nc1`, the inhibition was 15.6%.
The result for `COc1ccc(OC)c(/C=N/NC(=O)CSc2nnc(C)n2-c2ccccc2)c1` reads -5.53%.
On to `Cc1cc(Nc2ccc(Cl)cc2)nc(N2CCOCC2)n1`, for which the inhibition is 0.58%.
The result for `COc1cccc(-c2cnc(OC(C)(C)C)nc2OC(C)(C)C)c1` reads 91.8% (active); that for `Cc1nnc(C)c2c(C)n(N)c(C)c12`, 13.9%.
The result for `O=C(O)c1ccccc1C(=O)Nc1ccccc1[N+](=O)[O-]` reads -7.32%; that for `Cc1cc(C)n(CC(C)NCc2c(C(=O)N3CCOCC3)nc3c(C)cccn23)n1` (stereo not given), 11.3%; that for `CSc1n[nH]c(=S)n1N`, 0.04%.
The result for `CC(C)(C)C(=O)c1cnc(Nc2ccccc2)s1` reads 4%; that for `O=C(COc1ccc(Cl)cc1)N1CCN(c2cccc(C(F)(F)F)c2)CC1`, 86.3% (active).
Turning to `Cc1cc2cc(CN(Cc3cccs3)Cc3nnnn3CC3CCCO3)c(=O)[nH]c2cc1C` (stereo not given), the inhibition was 20.8%.

(Values after PubChem BioAssay AID2732 (Emory University Molecular Libraries Screening Center, 2010).)
